{
  "source": "PubChem BioAssay (Tox21)",
  "note": "Inconclusive results are not listed. Where a call stands in place of a potency, no number is given. Calls of active or inactive are those of the source. The call rests on the fitted dose curve; in most records, active means well fitted inhibition curve with a large enough effect in the repeat runs; inconclusive means weak or mixed curves; inactive means no such curve, though single readings can be large or run the other way. Potency means the concentration at half of the fitted maximal effect.",
  "data": [
    {"test": "qHTS assay to identify small molecule antagonists of the estrogen related receptor (ERR) signaling pathway from Tox21 library (AID 1224848); further: nearly all actives have a fitted effect of over 50% in size", "details": "ERR reporter cell line, luciferase antagonist mode, 18 h; series mostly up to 92.4 µM", "text": "U.S. Tox21 Program National Center for Advancing Translational Sciences [NCATS] NIH Chemical Genomics Center [NCGC] U.S. Environmental Protection Agency [EPA] National Institutes of Environmental Health Sciences [NIEHS] National Toxicology Program [NTP] U.S. Food and Drug Administration [FDA] Tox21 Assay Overview: Estrogen related receptors (ERRs), the first orphan nuclear receptors discovered, play an important role in the control of cellular energy metabolism. ERRs are required for high-energy production in response to the environmental challenges. ERR-alpha was also identified as an adverse marker for breast cancer progression; ERR-alpha-positive tumors have a poor prognosis. To screen and to identify environmental compounds that perturb the ERR signaling pathways could provide valuable information for potential therapeutic or preventive measures in the treatment of metabolic disease. For identifying ERR antagonists, ERR cell line (provided by NTP) has been used to screen Tox21 10K library.\nTox21 Assay Protocol Summary: The ERR cells were dispensed at 2,000 cells/5 ul/well in 1536-well white plates using a Multidrop dispenser. After the assay plates were incubated at a 37 C/5% CO2 incubator for 6 hours, 23 nL of compounds dissolved in DMSO, positive and negative controls or DMSO only was transferred to the assay plate by a pin tool. The plates were incubated at 37 C for 18 hours. 4 ul/well of One-Glo reagent was added into the assay plates using a Flying Reagent Dispenser. After 30-minute incubation at room temperature, the luminescence intensity in the plates was measured using a ViewLux plate reader.", "values": [
      {"smiles": "CC(=O)OCC(=O)NCCCOc1cccc(CN2CCCCC2)c1", "Potency": "inactive"},
      {"smiles": "Cc1ccc(OC(=O)c2ccccc2O)cc1", "Potency": "inactive"},
      {"smiles": "O=C1Cc2ccccc2N1c1c(Cl)cccc1Cl", "Potency": "48.6 µM (active)"},
      {"smiles": "O=Cc1c2ccccc2c(Cl)c2ccccc12", "Potency": "9.45 µM (active)"},
      {"smiles": "CC1=C(Br)C(=O)C(Br)=C/C1=C(/c1ccccc1S(=O)(=O)O)c1cc(Br)c(O)c(Br)c1C", "Potency": "18.6 µM (active)"},
      {"smiles": "COc1ccccc1NC(=O)c1cc2ccccc2cc1O", "Potency": "19.3 µM (active)"},
      {"smiles": "C[C@H]1C[C@H](O)c2ccsc2S1(=O)=O", "Potency": "inactive"},
      {"smiles": "O=C(O)c1ccc(OCCCOc2ccc(C(=O)O)cc2)cc1", "Potency": "inactive"},
      {"smiles": "CN1C[C@H](C(=O)N[C@]2(C)O[C@@]3(O)[C@@H]4CCCN4C(=O)[C@H](Cc4ccccc4)N3C2=O)C[C@@H]2c3cccc4[nH]cc(c34)C[C@H]21", "Potency": "29.8 µM (active)"},
      {"smiles": "CCCCCCCCCCCCCCN(CCO)CCO", "Potency": "61.1 µM (active)"},
      {"smiles": "CCOC(=O)c1ccccc1C(=C1C=C(Br)C(=O)C(Br)=C1)c1cc(Br)c(O)c(Br)c1", "Potency": "45.7 µM (active)"},
      {"smiles": "C[C@@H]1CC(=O)NN=C1c1ccc(NN=C(C#N)C#N)cc1", "Potency": "13.3 µM (active)"},
      {"smiles": "CN1CCCN=C1COC(=O)C(O)(c1ccccc1)C1CCCCC1", "note": "(stereo not given)", "Potency": "inactive"},
      {"smiles": "Cc1cc(O)c(C)c(C)c1O", "Potency": "inactive"},
      {"smiles": "COC(=O)C1=C(C)NC(C)=C(C(=O)O[C@@H]2CCCN(Cc3ccccc3)C2)[C@@H]1c1cccc([N+](=O)[O-])c1", "Potency": "23.7 µM (active)"},
      {"smiles": "FC(F)(F)c1ccccc1Cl", "Potency": "inactive"},
      {"smiles": "C(=C\\c1ccccc1)/c1ccccc1", "Potency": "inactive"},
      {"smiles": "C=Cc1ccc(S(=O)(=O)O)cc1", "Potency": "inactive"},
      {"smiles": "OCCN1CCN(CCCN2c3ccccc3Sc3ccc(Cl)cc32)CC1", "Potency": "29.8 µM (active)"},
      {"smiles": "COC(=O)[C@H]1[C@H]2C[C@@H]3c4[nH]c5cc(OC)ccc5c4CCN3C[C@H]2C[C@@H](OC(=O)/C=C/c2ccc(O)c(OC)c2)[C@@H]1OC", "Potency": "10.6 µM (active)"},
      {"smiles": "Clc1ccc(Nc2nnc(Cc3ccncc3)c3ccccc23)cc1", "Potency": "11.9 µM (active)"},
      {"smiles": "CCCCC(CC)CN", "note": "(stereo not given)", "Potency": "inactive"},
      {"smiles": "CC(C)(C)CC(=O)OCC(=O)[C@@]1(O)CC[C@H]2[C@@H]3CCC4=CC(=O)C=C[C@]4(C)[C@H]3[C@@H](O)C[C@@]21C", "Potency": "26.6 µM (active)"},
      {"smiles": "CCCC(C(=O)OCCN(CC)CC)(c1ccccc1)c1ccccc1", "Potency": "29.8 µM (active)"},
      {"smiles": "c1ccc(C[n+]2cccc3ccccc32)cc1", "Potency": "48.6 µM (active)"},
      {"smiles": "CCC1(CO)COCOC1", "Potency": "inactive"},
      {"smiles": "CCOC(=O)c1ccc(I)cc1", "Potency": "inactive"},
      {"smiles": "C[C@]12CC[C@@H]3c4ccc(O)cc4CC[C@H]3[C@@H]1CC[C@@H]2OC(=O)CCC1CCCC1", "Potency": "54.5 µM (active)"},
      {"smiles": "CC[N+](CC)(CCNC(=O)C(=O)NCC[N+](CC)(CC)Cc1ccccc1Cl)Cc1ccccc1Cl", "Potency": "inactive"},
      {"smiles": "C=C1C[C@@]23CC[C@H]4[C@@](C)(CCC[C@@]4(C)C(=O)O[C@@H]4O[C@H](CO)[C@@H](O)[C@H](O)[C@H]4O)[C@@H]2CC[C@]1(O[C@@H]1O[C@H](CO)[C@@H](O)[C@H](O[C@@H]2O[C@H](CO)[C@@H](O)[C@H](O)[C@H]2O)[C@H]1O[C@@H]1O[C@H](CO)[C@@H](O)[C@H](O)[C@H]1O)C3", "Potency": "inactive"},
      {"smiles": "C[C@@]12CCC[C@H]1[C@@H]1CC[C@H]3C[C@@H](O)CC[C@]3(C)[C@H]1CC2", "Potency": "inactive"},
      {"smiles": "O=c1cc(-c2ccccc2)oc2ccc3ccccc3c12", "Potency": "inactive"},
      {"smiles": "CC(C)(O)c1ccc(CNC(=O)c2cccnc2Oc2ccc3nonc3c2)cc1", "Potency": "54.5 µM (active)"},
      {"smiles": "Cc1cc(O)ccc1O", "Potency": "inactive"},
      {"smiles": "CC(=O)Nc1ccc(C)cc1C", "Potency": "inactive"},
      {"smiles": "CN1C(=O)OC(C)(C)C1=O", "Potency": "inactive"},
      {"smiles": "O=C(OCC(O)CO)c1ccccc1Nc1ccnc2cc(Cl)ccc12", "note": "(stereo not given)", "Potency": "26.6 µM (active)"},
      {"smiles": "O=C1c2ccccc2C(=O)c2c(O)c(O)cc(O)c21", "Potency": "inactive"},
      {"smiles": "COc1ncnc(NS(=O)(=O)c2ccc(N)cc2)c1OC", "Potency": "inactive"},
      {"smiles": "NC1[C@H]2CN(c3nc4c(cc3F)c(=O)c(C(=O)O)cn4-c3ccc(F)cc3F)C[C@@H]12", "note": "(stereo not given in full)", "Potency": "inactive"}
    ]}
  ]
}
